Data reported in PubChem BioAssay (NCI).
About 83,000 compounds went through this panel and 20% of them were active in at least one assay; those are over-represented in the sample as a whole.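 Interpretation: 100, growth as untreated; towards 0, rising growth inhibition; 0, no net growth; 0 to -100, cell death. Compounds scoring below 10 were considered active.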 Calls of active or inactive are those of the source.

How the values were obtained:
Assay in all cases: NCI-60 one-dose screen, 48 h (100 = growth as untreated, 0 = no growth, -100 = all killed)
Conditions in all cases: 10 µM unless noted
EKVX NSCLC = system: EKVX NSCLC
SN12C renal = system: SN12C renal
UO-31 renal = system: UO-31 renal
TK-10 renal = system: TK-10 renal
ACHN renal = system: ACHN renal
CAKI-1 renal = system: CAKI-1 renal
A498 renal = system: A498 renal
CCRF-CEM leukemia = system: CCRF-CEM leukemia
MOLT-4 leukemia = system: MOLT-4 leukemia
SR leukemia = system: SR leukemia
RPMI-8226 leukemia = system: RPMI-8226 leukemia
OVCAR-8 ovarian = system: OVCAR-8 ovarian
OVCAR-5 ovarian = system: OVCAR-5 ovarian
OVCAR-4 ovarian = system: OVCAR-4 ovarian
SK-OV-3 ovarian = system: SK-OV-3 ovarian
IGROV1 ovarian = system: IGROV1 ovarian
OVCAR-3 ovarian = system: OVCAR-3 ovarian
HS 578T breast = system: HS 578T breast
T-47D breast = system: T-47D breast
NCI/ADR-RES ovarian = system: NCI/ADR-RES ovarian

Measured: growth

O=C(c1ccc(O)cc1)C1[C@H](c2ccc(Cl)cc2)[C@@H](c2ccccc2)NC12C(=O)Nc1ccc(Cl)cc12 (stereo partly drawn)
active: SN12C renal -1.78% | SR leukemia 9.52%
inactive: EKVX NSCLC 48.1% | UO-31 renal 35.4% | TK-10 renal 66.9% | ACHN renal 16.8% | CAKI-1 renal 29.5% | A498 renal 50.8% | CCRF-CEM leukemia 40.4% | MOLT-4 leukemia 10.3% | RPMI-8226 leukemia 26.4% | OVCAR-8 ovarian 47.7% | OVCAR-5 ovarian 68.8% | OVCAR-4 ovarian 47.1% | SK-OV-3 ovarian 94.6% | IGROV1 ovarian 38.9% | OVCAR-3 ovarian 33.1% | HS 578T breast 60.5% | T-47D breast 31.4%

Cc1nc(-c2cc3ccccc3oc2=O)ccc1C(=O)/C=C/c1ccc(Cl)c(Cl)c1
inactive: EKVX NSCLC 92.1% | SN12C renal 99.8% | UO-31 renal 89.4% | TK-10 renal 117% | ACHN renal 93.1% | CAKI-1 renal 95.7% | A498 renal 93.8% | CCRF-CEM leukemia 104% | MOLT-4 leukemia 102% | SR leukemia 94.9% | RPMI-8226 leukemia 101% | OVCAR-8 ovarian 99.5% | OVCAR-5 ovarian 113% | OVCAR-4 ovarian 107% | SK-OV-3 ovarian 127% | IGROV1 ovarian 104% | OVCAR-3 ovarian 111% | HS 578T breast 90.7% | NCI/ADR-RES ovarian 105% | T-47D breast 104%

CC(C)NC(=O)c1cc(-c2ccc(NC(=O)Nc3ccc(N4CCOCC4)c(C(F)(F)F)c3)cc2)nc2cccnc12
inactive: EKVX NSCLC 72.7% | SN12C renal 69% | UO-31 renal 48.2% | TK-10 renal 143% | ACHN renal 62.7% | CAKI-1 renal 63.7% | A498 renal 25.6% | CCRF-CEM leukemia 44.3% | MOLT-4 leukemia 18.7% | SR leukemia 10.2% | RPMI-8226 leukemia 14.3% | OVCAR-8 ovarian 63.7% | OVCAR-5 ovarian 88.1% | OVCAR-4 ovarian 71.7% | SK-OV-3 ovarian 88.5% | IGROV1 ovarian 66.9% | T-47D breast 64.2%
active: HS 578T breast 9.42%

Nc1c(C(=O)Nc2ccc(Cl)cc2)sc2nc(-c3cnccn3)cc(-c3cccs3)c12
inactive: EKVX NSCLC 71.7% | SN12C renal 66.6% | UO-31 renal 67.7% | TK-10 renal 118% | ACHN renal 17% | A498 renal 82.3% | CCRF-CEM leukemia 88.6% | MOLT-4 leukemia 70.1% | SR leukemia 40.7% | RPMI-8226 leukemia 85.1% | OVCAR-8 ovarian 48.1% | OVCAR-5 ovarian 66.2% | OVCAR-4 ovarian 61.3% | SK-OV-3 ovarian 74.1% | IGROV1 ovarian 74.2% | OVCAR-3 ovarian 62.7% | HS 578T breast 47.1% | NCI/ADR-RES ovarian 68.3% | T-47D breast 96.7%
active: CAKI-1 renal -6.36%

COc1cccc(-c2nn(-c3ccccc3)cc2-c2ccnc(N3CCN(C(=O)Nc4ccc(F)cc4)CC3)c2)c1
active: T-47D breast 3.31%
inactive: EKVX NSCLC 62.1% | SN12C renal 67.4% | UO-31 renal 34.4% | TK-10 renal 92.9% | ACHN renal 67.6% | CAKI-1 renal 49.2% | A498 renal 56.9% | CCRF-CEM leukemia 31.8% | MOLT-4 leukemia 19.3% | SR leukemia 24.8% | RPMI-8226 leukemia 21.4% | OVCAR-8 ovarian 48.8% | OVCAR-5 ovarian 97.6% | OVCAR-4 ovarian 51.2% | SK-OV-3 ovarian 107% | IGROV1 ovarian 79.1% | HS 578T breast 85.8% | NCI/ADR-RES ovarian 33.4%

COc1cccc(-c2nn(-c3ccccc3)cc2-c2ccnc(N3CCN(C(=O)c4ccccc4)CC3)c2)c1
inactive: EKVX NSCLC 103% | SN12C renal 87.6% | UO-31 renal 72.3% | TK-10 renal 127% | ACHN renal 93% | CAKI-1 renal 86.2% | A498 renal 66.9% | CCRF-CEM leukemia 52.9% | MOLT-4 leukemia 43.8% | SR leukemia 27.5% | RPMI-8226 leukemia 47.7% | OVCAR-8 ovarian 56.4% | OVCAR-5 ovarian 112% | OVCAR-4 ovarian 77.9% | SK-OV-3 ovarian 118% | IGROV1 ovarian 76% | HS 578T breast 100% | T-47D breast 50.3%

COc1ccccc1/C=C/C=N/NC1=NC2C(S1)N(C)C(=O)N2C (stereo not drawn)
active: A498 renal -18.2% | HS 578T breast 3.97%
inactive: EKVX NSCLC 40.1% | SN12C renal 39.1% | UO-31 renal 49% | TK-10 renal 76.3% | ACHN renal 46.3% | CAKI-1 renal 30.6% | CCRF-CEM leukemia 15.3% | MOLT-4 leukemia 21% | SR leukemia 13.2% | RPMI-8226 leukemia 10.6% | OVCAR-8 ovarian 31.1% | OVCAR-5 ovarian 52.3% | OVCAR-4 ovarian 72% | SK-OV-3 ovarian 32.9% | IGROV1 ovarian 46% | NCI/ADR-RES ovarian 28.9% | T-47D breast 31.2%

Cc1c(NC(=O)CSc2nc3sc4c(c3c(=O)n2-c2ccc(Cl)cc2)CCCC4)c(=O)n(-c2ccccc2)n1C
inactive: EKVX NSCLC 97.3% | SN12C renal 88.9% | UO-31 renal 72.8% | TK-10 renal 109% | ACHN renal 90.8% | CAKI-1 renal 65.1% | A498 renal 62.6% | CCRF-CEM leukemia 98.2% | MOLT-4 leukemia 71.3% | SR leukemia 86.1% | RPMI-8226 leukemia 86.7% | OVCAR-8 ovarian 97.1% | OVCAR-4 ovarian 91.9% | SK-OV-3 ovarian 93.8% | OVCAR-3 ovarian 100% | HS 578T breast 88.3% | NCI/ADR-RES ovarian 101% | T-47D breast 90.1%

COc1ccc([C@@H]2c3[nH]c4ccccc4c3CC3C(=O)N(C4CCN(Cc5c(F)cccc5F)CC4)CC(=O)N32)c(OC)c1 (stereo partly drawn)
inactive: EKVX NSCLC 51.9% [5.26 µM] | SN12C renal 67.5% [5.26 µM] | UO-31 renal 39.7% [5.26 µM] | TK-10 renal 63.5% [5.26 µM] | ACHN renal 47.6% [5.26 µM] | CAKI-1 renal 40.4% [5.26 µM] | A498 renal 29.4% [5.26 µM] | CCRF-CEM leukemia 58.1% [5.26 µM] | MOLT-4 leukemia 49% [5.26 µM] | SR leukemia 79.4% [5.26 µM] | RPMI-8226 leukemia 41.3% [5.26 µM] | OVCAR-8 ovarian 73.4% [5.26 µM] | OVCAR-5 ovarian 76.7% [5.26 µM] | OVCAR-4 ovarian 69.4% [5.26 µM] | IGROV1 ovarian 39.8% [5.26 µM] | HS 578T breast 45.1% [5.26 µM] | T-47D breast 47.1% [5.26 µM]

CCOC(=O)c1csc(NC(=O)CSc2nc3sc4c(c3c(=O)n2-c2ccc(Cl)cc2)CCCC4)n1
inactive: EKVX NSCLC 90.6% | SN12C renal 94.9% | UO-31 renal 77.2% | TK-10 renal 125% | ACHN renal 102% | CAKI-1 renal 92% | CCRF-CEM leukemia 100% | MOLT-4 leukemia 81.1% | SR leukemia 95.9% | RPMI-8226 leukemia 92.5% | OVCAR-8 ovarian 97.6% | OVCAR-5 ovarian 97.9% | OVCAR-4 ovarian 103% | SK-OV-3 ovarian 135% | IGROV1 ovarian 89.6% | OVCAR-3 ovarian 138% | HS 578T breast 97.3% | NCI/ADR-RES ovarian 107% | T-47D breast 87%

COc1ccc(/C=C/C(=O)c2ccc(NC(=O)CSc3nnc(-c4ccc5nc(-c6ccc(Cl)cc6)[nH]c5c4)o3)cc2)cc1
inactive: EKVX NSCLC 103% | SN12C renal 93.4% | UO-31 renal 87.5% | TK-10 renal 136% | ACHN renal 102% | CAKI-1 renal 97.4% | A498 renal 111% | CCRF-CEM leukemia 59.9% | MOLT-4 leukemia 64.4% | SR leukemia 80.5% | RPMI-8226 leukemia 64.4% | OVCAR-8 ovarian 79.5% | OVCAR-5 ovarian 107% | OVCAR-4 ovarian 103% | IGROV1 ovarian 95.3% | OVCAR-3 ovarian 111% | HS 578T breast 94.7% | NCI/ADR-RES ovarian 107% | T-47D breast 78%

C#Cc1nc(C2=C(C)C(O)CC2)cs1 (stereo not drawn)
inactive: EKVX NSCLC 113% | SN12C renal 101% | TK-10 renal 151% | ACHN renal 94.7% | CAKI-1 renal 110% | CCRF-CEM leukemia 102% | MOLT-4 leukemia 95.1% | SR leukemia 78.7% | RPMI-8226 leukemia 97.4% | OVCAR-8 ovarian 107% | OVCAR-5 ovarian 120% | OVCAR-4 ovarian 115% | SK-OV-3 ovarian 89% | OVCAR-3 ovarian 120% | HS 578T breast 104% | NCI/ADR-RES ovarian 35.9% | T-47D breast 92%
active: UO-31 renal -66.1% | IGROV1 ovarian 5.36%

COc1ccc(CNS(=O)(=O)/N=C2\NC(=O)NC2=C(Cl)Cl)cc1
inactive: EKVX NSCLC 83.2% | SN12C renal 20.7% | UO-31 renal 48.9% | TK-10 renal 41.6% | ACHN renal 32.7% | CAKI-1 renal 45.9% | CCRF-CEM leukemia 15.8% | MOLT-4 leukemia 19% | SR leukemia 20.5% | RPMI-8226 leukemia 15.3% | OVCAR-8 ovarian 10.8% | OVCAR-5 ovarian 37.2% | OVCAR-4 ovarian 69.1% | IGROV1 ovarian 43.5% | OVCAR-3 ovarian 30% | HS 578T breast 44% | T-47D breast 44%
active: A498 renal -9.6%

CCN(CC)c1ccc(C=O)c(OCc2cn(CC(=O)Nc3ccc(Cl)cc3)nn2)c1
inactive: EKVX NSCLC 82.8% | SN12C renal 63.5% | TK-10 renal 83.8% | ACHN renal 24.3% | CAKI-1 renal 57.5% | A498 renal 89.2% | CCRF-CEM leukemia 72.7% | MOLT-4 leukemia 51.9% | SR leukemia 47% | RPMI-8226 leukemia 57.9% | OVCAR-8 ovarian 75.3% | OVCAR-5 ovarian 91% | OVCAR-4 ovarian 70.4% | IGROV1 ovarian 74.7% | OVCAR-3 ovarian 83.5% | HS 578T breast 87.8% | NCI/ADR-RES ovarian 84.2% | T-47D breast 59.8%
active: UO-31 renal -58.2%

O=C1[C@H]2Cc3c([nH]c4ccccc34)[C@@H](c3ccc(Br)cc3)N2C(=O)CN1C1CCN(Cc2ccccc2)CC1
active: SR leukemia -10.6% | RPMI-8226 leukemia 3.9%
inactive: EKVX NSCLC 35.5% | SN12C renal 12.9% | UO-31 renal 38.5% | TK-10 renal 64.3% | ACHN renal 30.6% | CAKI-1 renal 44.9% | A498 renal 61% | CCRF-CEM leukemia 15.5% | MOLT-4 leukemia 12.7% | OVCAR-8 ovarian 41.6% | OVCAR-4 ovarian 48.3% | IGROV1 ovarian 18.7% | OVCAR-3 ovarian 68.1% | HS 578T breast 36.7% | T-47D breast 19.3%

COc1cc(/C=C/C(=O)c2ccc(C)cc2)ccc1Oc1nc(NCCO)nc(N2CCOCC2)n1
inactive: EKVX NSCLC 67.8% | SN12C renal 74% | UO-31 renal 51.5% | TK-10 renal 125% | ACHN renal 55.7% | CAKI-1 renal 50.4% | OVCAR-8 ovarian 76.1% | OVCAR-5 ovarian 83.6% | OVCAR-4 ovarian 80.6% | SK-OV-3 ovarian 95.9% | IGROV1 ovarian 53.9% | OVCAR-3 ovarian 75.1% | HS 578T breast 79.9% | NCI/ADR-RES ovarian 54.1% | T-47D breast 92.4%
active: CCRF-CEM leukemia 3.44% | MOLT-4 leukemia 0.537% | SR leukemia -3.65% | RPMI-8226 leukemia -18.3%
